# Measured values from the supplement of paper PMC8728848.
# The entries come from a sample that favours the strongest signals as a whole.
# Experiments:
# Assay in all cases: glycan array binding signal (z-score within array); higher = stronger binding
# Conditions in all cases: glycan notation: IUPAC condensed, linker removed
# [1] = target: Fuc(a1-2)Gal(b1-3)[Fuc(a1-4)]GlcNAc(b1-2)Man(a1-3)[Fuc(a1-2)Gal(b1-3)[Fuc(a1-4)]GlcNAc(b1-2)Man(a1-3)]Man(b1-4)GlcNAc(b1-4)GlcNAc
# Outline: (§1)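 Arrays were curated from the Consortium for Functional Glycomics database, 3228 in total, and kept only where the protein sequence was available. Binding is expressed as a within-array Z-score. This score was averaged across arrays of the same protein sequence at different concentrations or buffers and across linkers, and negative values can be read as non-binding.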
# [2] = target: Fuc(a1-2)Gal(b1-4)GlcNAc(b1-2)Man(a1-3)[Fuc(a1-2)Gal(b1-4)GlcNAc(b1-2)Man(a1-6)]Man(b1-4)GlcNAc(b1-4)[Fuc(a1-6)]GlcNAc
# Outline: as §1
# [3] = target: Fuc(a1-2)Gal(b1-4)GlcNAc(b1-3)Gal(b1-4)GlcNAc
# Outline: as §1
# [4] = target: Fuc(a1-2)Gal(b1-4)GlcNAc(b1-6)GalNAc
# Outline: as §1
# [5] = target: Fuc(a1-2)Gal(b1-4)[Fuc(a1-3)]GlcNAc
# Outline: as §1
# Fuc(a1-2)[Gal(a1-3)]Gal = target: Fuc(a1-2)[Gal(a1-3)]Gal
# Outline: as §1
# [6] = target: Fuc(a1-2)[Gal(a1-4)]Gal(b1-4)GlcNAc
# Outline: as §1
# [7] = target: Fuc(a1-2)[GalNAc(a1-3)]Gal(b1-3)GlcNAc(b1-2)Man(a1-3)[Fuc(a1-2)[GalNAc(a1-3)]Gal(b1-3)GlcNAc(b1-2)Man(a1-6)]Man(b1-4)GlcNAc(b1-4)GlcNAc
# Outline: as §1
# [8] = target: Fuc(a1-2)[GalNAc(a1-3)]Gal(b1-4)GlcNAc(b1-3)Gal(b1-4)GlcNAc
# Outline: as §1
# [9] = target: Fuc(a1-2)[GalNAc(a1-3)]Gal(b1-4)GlcNAc(b1-3)GalNAc
# Outline: as §1
# Fuc(a1-3)GlcNAc = target: Fuc(a1-3)GlcNAc
# Outline: as §1
# [10] = target: Fuc(a1-3)[Gal(b1-4)]GlcNAc(b1-2)Man(a1-3)[Fuc(a1-3)[Gal(b1-4)]GlcNAc(b1-2)Man(a1-6)]Man(b1-4)GlcNAc(b1-4)GlcNAc
# Outline: as §1
# [11] = target: Fuc(a1-3)[GalNAc(b1-4)]GlcNAc
# Outline: as §1
# Fuc(b1-3)GlcNAc = target: Fuc(b1-3)GlcNAc
# Outline: as §1
# [12] = target: Gal(a1-4)Gal(b1-4)GlcNAc(b1-2)Man(a1-3)[Gal(a1-4)Gal(b1-4)GlcNAc(b1-2)Man(a1-6)]Man(b1-4)GlcNAc(b1-4)GlcNAc
# Outline: as §1
# Gal(a1-6)Glc = target: Gal(a1-6)Glc
# Outline: as §1
# Gal(b1-2)Gal = target: Gal(b1-2)Gal
# Outline: as §1
# [13] = target: Gal(b1-3)GlcNAc(b1-2)Man(a1-3)[Gal(b1-3)GlcNAc(b1-2)Man(a1-6)]Man(b1-4)GlcNAc(b1-4)[Fuc(a1-6)]GlcNAc
# Outline: as §1
# [14] = target: Gal(b1-3)GlcNAc(b1-2)[Gal(b1-3)GlcNAc(b1-6)]Man(a1-6)[Gal(b1-3)GlcNAc(b1-2)Man(a1-3)]Man(b1-4)GlcNAc(b1-4)GlcNAc
# Outline: as §1
# [15] = target: Gal(b1-3)[Fuc(a1-4)]GlcNAc(b1-3)Gal(b1-4)[Fuc(a1-3)]GlcNAc
# Outline: as §1
# [16] = target: Gal(b1-3)[Fuc(a1-4)]GlcNAc(b1-6)GalNAc
# Outline: as §1
# [17] = target: Gal(b1-3)[GlcNAc(b1-6)]GalNAc
# Outline: as §1
# Gal(b1-4)Glc = target: Gal(b1-4)Glc
# Outline: as §1
# [18] = target: Gal(b1-4)GlcNAc(b1-2)Man(a1-3)[Gal(b1-4)GlcNAc(b1-2)Man(a1-6)][GlcNAc(b1-4)]Man(b1-4)GlcNAc(b1-4)[Fuc(a1-6)]GlcNAc
# Outline: as §1
# [19] = target: Gal(b1-4)GlcNAc(b1-2)[Gal(b1-4)GlcNAc(b1-4)]Man(a1-3)[GlcNAc(b1-4)][Gal(b1-4)GlcNAc(b1-2)[Gal(b1-4)GlcNAc(b1-6)]Man(a1-6)]Man(b1-4)GlcNAc(b1-4)GlcNAc
# Outline: as §1
# [20] = target: Gal(b1-4)GlcNAc(b1-2)[Gal(b1-4)GlcNAc(b1-6)]Man(a1-6)[GlcNAc(b1-4)][Gal(b1-4)GlcNAc(b1-2)Man(a1-3)]Man(b1-4)GlcNAc(b1-4)GlcNAc
# Outline: as §1
# [21] = target: Gal(b1-4)GlcNAc(b1-3)Gal(b1-4)GlcNAc(b1-2)Man(a1-3)[Gal(b1-4)GlcNAc(b1-3)Gal(b1-4)GlcNAc(b1-2)Man(a1-6)]Man(b1-4)GlcNAc(b1-4)GlcNAc
# Outline: as §1
# [22] = target: Gal(b1-4)GlcNAc(b1-3)Gal(b1-4)GlcNAc(b1-2)[Gal(b1-4)GlcNAc(b1-3)Gal(b1-4)GlcNAc(b1-6)]Man(a1-6)[Gal(b1-4)GlcNAc(b1-3)Gal(b1-4)GlcNAc(b1-2)Man(a1-3)]Man(b1-4)GlcNAc(b1-4)[Fuc(a1-6)]GlcNAc
# Outline: as §1
# [23] = target: Gal(b1-4)GlcNAc(b1-3)Gal(b1-4)GlcNAc(b1-3)Gal(b1-4)GlcNAc
# Outline: as §1
# [24] = target: Gal(b1-4)GlcNAc(b1-3)Gal(b1-4)GlcNAc(b1-3)Gal(b1-4)GlcNAc(b1-2)[Gal(b1-4)GlcNAc(b1-3)Gal(b1-4)GlcNAc(b1-3)Gal(b1-4)GlcNAc(b1-6)]Man(a1-6)[Gal(b1-4)GlcNAc(b1-3)Gal(b1-4)GlcNAc(b1-3)Gal(b1-4)GlcNAc(b1-2)Man(a1-3)]Man(b1-4)GlcNAc(b1-4)[Fuc(a1-6)]GlcNAc
# Outline: as §1
binder,measurement,setting,value
Clone646PsrP (Streptococcus pneumoniae) (protein) MDHHHHHHHHASENLYFQGAPAINASLNIAKSETKVYTGEGVDSVYRVPIYYKLKVTNDGSKLTFTYTVTYVNPKTNDLGNISSMRPGYSIYNSGTSTQTMLTLGSDLGKPSGVKNYITDKNGRQVLSYNTSTMTTQGSGYTWGNGAQMNGFFAKKGYGLTSSWTVPITGTDTSFTFTPYAARTDRIGINYFNGGGKVVESSTTSQSLSQSKSLSVSAS,glycan array binding signal (z-score),[1],1.88
same,glycan array binding signal (z-score),[2],0.523
same,glycan array binding signal (z-score),[3],-0.74
same,glycan array binding signal (z-score),[4],2.58
same,glycan array binding signal (z-score),[5],0.085
same,glycan array binding signal (z-score),Fuc(a1-2)[Gal(a1-3)]Gal,-0.314
same,glycan array binding signal (z-score),[6],0.495
same,glycan array binding signal (z-score),[7],-0.761
same,glycan array binding signal (z-score),[8],-0.638
same,glycan array binding signal (z-score),[9],0.378
same,glycan array binding signal (z-score),Fuc(a1-3)GlcNAc,0.18
same,glycan array binding signal (z-score),[10],-0.096
same,glycan array binding signal (z-score),[11],0.979
same,glycan array binding signal (z-score),Fuc(b1-3)GlcNAc,1.31
same,glycan array binding signal (z-score),[12],-0.434
same,glycan array binding signal (z-score),Gal(a1-6)Glc,0.015
same,glycan array binding signal (z-score),Gal(b1-2)Gal,2.94
same,glycan array binding signal (z-score),[13],-0.421
same,glycan array binding signal (z-score),[14],9.03
same,glycan array binding signal (z-score),[15],-0.797
same,glycan array binding signal (z-score),[16],-0.757
same,glycan array binding signal (z-score),[17],0.41
same,glycan array binding signal (z-score),Gal(b1-4)Glc,0.581
same,glycan array binding signal (z-score),[18],-0.984
same,glycan array binding signal (z-score),[19],-0.776
same,glycan array binding signal (z-score),[20],-0.887
same,glycan array binding signal (z-score),[21],0.169
same,glycan array binding signal (z-score),[22],-0.263
same,glycan array binding signal (z-score),[23],-0.913
same,glycan array binding signal (z-score),[24],-0.442
